Assay results reported in PubChem BioAssay.

Experiment: yeast transport mutant growth inhibition pilot in 384-well plates, post-Golgi transport modulator project (AID 636; in the data active means inhibition above about 31%)
Conditions: absorbance 615 nm, about 18 h, active compounds read high

inhibition, inactive:
Cc1ccc(NC(=O)c2cc(-c3ccc(C)o3)nc3ccccc23)nc1 -7.43%
CCc1cccc(NC(=O)Cn2cc3c(n2)CCCC3)c1 -4.53%
CCN(CC)C(=O)C1CCCN(c2ncnc3c2cnn3-c2ccc(Cl)cc2)C1 (stereo not given) -4.4%
Cc1cccc(NC(=O)CS(=O)(=O)c2cn(C)c3ccccc23)c1 -3.47%
O=C(CN1C(=O)c2ccccc2S1(=O)=O)NCc1ccccc1Cl -2.05%
Cn1cnc2cc(NC(=O)c3ccc(Cl)cc3)ccc21 -4%
COC(=O)c1cn(NC(=O)C2CCCO2)c(=O)c2ccccc12 (stereo not given) -6.35%
O=C(c1ccc(Cl)s1)N1CCN(c2nc3ccccc3s2)CC1 -3.47%
O=C(Nc1ccc(N2C(=O)C3C4C=CC(C4)C3C2=O)cc1)Nc1nncs1 (stereo not given) -3.47%
CNC(=O)c1ccccc1NC(=O)c1c(O)c2c([nH]c1=O)CCCC2 -1.71%
COc1ccccc1CNC(=O)CCn1c(=O)[nH]c2ccsc2c1=O -7.97%
Cc1ccc(-c2nc3cc(NC(=O)C(C)C)ccc3o2)cc1 -1.92%
COc1ccccc1N1CCN(C(=O)c2cc(C3CC3)on2)CC1 -0.64%
CCCCN(C(=O)c1ccc(Cl)cc1)C1CC2CCC(C1)N2C (stereo not given) -5.6%
COc1ccc(OC)c2[nH]c(=O)c(CCNC(=O)C(C)C)cc12 -3.33%
COc1ccccc1S(=O)(=O)Cc1ccc(C(=O)N2CCN(c3ccccn3)CC2)o1 -3.47%
CCC(=O)c1cc(F)c(N2CCN(C(=O)c3ccco3)CC2)cc1C -0.8%
CC(C)Cc1nnc(NS(=O)(=O)c2ccc(Cl)cc2)s1 -4.53%
COc1ccc(N2C(=O)CCC(C(=O)N3CCCCC3)C2c2ccc(OC)c(OC)c2)cc1 (stereo not given) -6.67%
Cc1c(C#N)c2ccccc2n1CC(=O)N1CCc2ccccc2C1 6.67%
COCCCNC(=O)c1ccc(CS(=O)(=O)c2ccc(OC)cc2)o1 -4%
CCCCSc1nc2c(cnn2-c2ccc(F)cc2)c(=O)[nH]1 -0.93%
COc1ccc2[nH]c(C)c(CCN3C(=O)OC(C)(C)C3(C)O)c2c1 (stereo not given) -5.73%
CCCCOCCCNC(=O)COc1ccccc1 -5.54%
c1ccc(-c2cn3cccnc3n2)cc1 -6.45%
CCCCn1c(SCC(=O)OCC)nc2c1c(=O)[nH]c(=O)n2C -2.53%
O=C(CCn1c(=O)oc2ccccc21)NCc1ccco1 -3.47%
CN(C)C(=O)N1CCN(C(=O)c2ccco2)CC1 2.4%
CC(=O)C1=C(C)Nc2ncnn2C1c1cccc(OCc2ccccc2)c1 (stereo not given) -4%
CC1Cc2nc(SCC(=O)N3CCCc4ccccc43)n(C)c(=O)c2S1 (stereo not given) -4.27%
CCOC(=O)N1CCN(C(=O)c2ccc3nc4ccsc4c(=O)n3c2)CC1 -7.87%
CC(C)(C)SCCNC(=O)CN1C(=O)c2ccccc2S1(=O)=O -4.67%
COc1cccc(-c2nnc(NC(C)=O)o2)c1 -5.47%
CCCCc1cc(=O)oc2cc(OCC(=O)N(CC)CC)c(Cl)cc12 -4%
CCOC(=O)CCc1c(C)nc2cc(-c3ccc(F)cc3)[nH]n2c1=O -5.45%
CN(Cc1ccccc1)S(=O)(=O)c1ccc(S(=O)(=O)N2CCN(CCC#N)CC2)cc1 -4.23%
Cc1ccc(-n2c3c(cc(C(=O)NCCCN4CCOCC4)c2=O)C(=O)CC(C)(C)C3)cc1 0.53%
COc1cc2c(cc1OC)C(c1ccc(C)o1)CC(=O)N2 (stereo not given) -0.13%
O=C(Nc1ccc2c(c1)OCO2)c1ccc(CN2CCOCC2)cc1 -7.07%
CC1Cn2c(nnc2-c2ccc(F)cc2)S1 (stereo not given) -2.4%

Experiment: growth suppression of yeast trafficking mutant, preliminary HTS, modulators of trafficking downstream of Golgi apparatus project, 1536-format plate, OD 615 nm (AID 637)
Conditions: yeast transport mutant growth, absorbance 615 nm, 18 h; active compounds read high

inhibition, inactive:
Cc1ccc(NC(=O)c2cc(-c3ccc(C)o3)nc3ccccc23)nc1 -0.82%
CCc1cccc(NC(=O)Cn2cc3c(n2)CCCC3)c1 -3.11%
CCN(CC)C(=O)C1CCCN(c2ncnc3c2cnn3-c2ccc(Cl)cc2)C1 (stereo not given) -2.17%
Cc1cccc(NC(=O)CS(=O)(=O)c2cn(C)c3ccccc23)c1 -0.98%
O=C(CN1C(=O)c2ccccc2S1(=O)=O)NCc1ccccc1Cl -2.17%
Cn1cnc2cc(NC(=O)c3ccc(Cl)cc3)ccc21 -3.33%
COC(=O)c1cn(NC(=O)C2CCCO2)c(=O)c2ccccc12 (stereo not given) -0.49%
O=C(c1ccc(Cl)s1)N1CCN(c2nc3ccccc3s2)CC1 2.5%
O=C(Nc1ccc(N2C(=O)C3C4C=CC(C4)C3C2=O)cc1)Nc1nncs1 (stereo not given) 0.83%
CNC(=O)c1ccccc1NC(=O)c1c(O)c2c([nH]c1=O)CCCC2 0.48%
COc1ccccc1CNC(=O)CCn1c(=O)[nH]c2ccsc2c1=O 2.17%
Cc1ccc(-c2nc3cc(NC(=O)C(C)C)ccc3o2)cc1 -10.3%
COc1ccccc1N1CCN(C(=O)c2cc(C3CC3)on2)CC1 -3.5%
CCCCN(C(=O)c1ccc(Cl)cc1)C1CC2CCC(C1)N2C (stereo not given) -4%
COc1ccc(OC)c2[nH]c(=O)c(CCNC(=O)C(C)C)cc12 1.83%
COc1ccccc1S(=O)(=O)Cc1ccc(C(=O)N2CCN(c3ccccn3)CC2)o1 -1.97%
CCC(=O)c1cc(F)c(N2CCN(C(=O)c3ccco3)CC2)cc1C 2.13%
CC(C)Cc1nnc(NS(=O)(=O)c2ccc(Cl)cc2)s1 -0.5%
COc1ccc(N2C(=O)CCC(C(=O)N3CCCCC3)C2c2ccc(OC)c(OC)c2)cc1 (stereo not given) -1.11%
Cc1c(C#N)c2ccccc2n1CC(=O)N1CCc2ccccc2C1 -3.17%
COCCCNC(=O)c1ccc(CS(=O)(=O)c2ccc(OC)cc2)o1 2.62%
CCCCSc1nc2c(cnn2-c2ccc(F)cc2)c(=O)[nH]1 0.5%
COc1ccc2[nH]c(C)c(CCN3C(=O)OC(C)(C)C3(C)O)c2c1 (stereo not given) -6.67%
CCCCOCCCNC(=O)COc1ccccc1 -2.46%
c1ccc(-c2cn3cccnc3n2)cc1 -0.73%
CCCCn1c(SCC(=O)OCC)nc2c1c(=O)[nH]c(=O)n2C 0.33%
O=C(CCn1c(=O)oc2ccccc21)NCc1ccco1 -5.17%
CN(C)C(=O)N1CCN(C(=O)c2ccco2)CC1 -3.83%
CC(=O)C1=C(C)Nc2ncnn2C1c1cccc(OCc2ccccc2)c1 (stereo not given) 1.5%
CC1Cc2nc(SCC(=O)N3CCCc4ccccc43)n(C)c(=O)c2S1 (stereo not given) 0.33%
CCOC(=O)N1CCN(C(=O)c2ccc3nc4ccsc4c(=O)n3c2)CC1 -6.39%
CC(C)(C)SCCNC(=O)CN1C(=O)c2ccccc2S1(=O)=O 0.82%
COc1cccc(-c2nnc(NC(C)=O)o2)c1 -4.33%
CCCCc1cc(=O)oc2cc(OCC(=O)N(CC)CC)c(Cl)cc12 -1.17%
CCOC(=O)CCc1c(C)nc2cc(-c3ccc(F)cc3)[nH]n2c1=O -7.33%
CN(Cc1ccccc1)S(=O)(=O)c1ccc(S(=O)(=O)N2CCN(CCC#N)CC2)cc1 -7.17%
Cc1ccc(-n2c3c(cc(C(=O)NCCCN4CCOCC4)c2=O)C(=O)CC(C)(C)C3)cc1 -3.67%
COc1cc2c(cc1OC)C(c1ccc(C)o1)CC(=O)N2 (stereo not given) 4.33%
O=C(Nc1ccc2c(c1)OCO2)c1ccc(CN2CCOCC2)cc1 7.1%
CC1Cn2c(nnc2-c2ccc(F)cc2)S1 (stereo not given) -4%
